Compounds with a hit are over-represented: about 3.6% of the library has one in this group of screens.
MazF activator – activators of E. coli MazEF toxin-antitoxin RNase, primary screen, biochemical, fluorescence, uHTS; activation, % at 20 µM; Endoribonuclease toxin MazF (Escherichia coli (strain K12)), P0AE70; FAM/BHQ RNA-DNA oligo cleavage fluorescence, 5 h; 0.32% of 350,000 active; in the data active = activation above about 50%
BoNT A protease – BoNT/A light chain protease inhibitors, primary screen, biochemical, flow cytometry, MLPCN library; multiplex microsphere protease substrate cleavage; inhibition, % at 10 µM; 0.17% of 360,000 active; AID 588499, 2011; note: plate controls were buffer without enzyme for full effect and enzyme alone for no effect
Bead autofluor – counter-screen for toxin protease inhibitors: compound fluorescence | 3.1% of 360,000 active | fluorescence intensity (concentration not given with the values) | compound autofluorescence counterscreen, microsphere flow cytometry; stronger effect = higher value | AID 624483; in the data active = fluorescence intensity above about 16000; inconclusive = no clear call, values can overlap the other calls
BoNT-F LC inh – BoNT/F light chain protease inhibitors, primary screen, biochemical, flow cytometry, MLPCN library | Multiplex microsphere protease cleavage assay | Botulinum neurotoxin type F light chain protease (Clostridium botulinum) | inhibition, % at 10 µM | 0.22% of 360,000 active | AID 588497, 2011; in the data active = inhibition above about 35%, passing the limit was not always enough; inconclusive = no clear call, values can overlap the other calls; note: plate controls were buffer without enzyme for full effect and enzyme alone for no effect
Anthrax LF inh2 – Bacillus anthracis LF protease inhibitors, primary screen, biochemical, multiplex microsphere, MLPCN library. inhibition, % at 10 µM. multiplex microsphere protease cleavage assay. 0.12% of 360,000 active. Lethal factor (Bacillus anthracis), P15917; note: plate controls were buffer without enzyme for full effect and enzyme alone for no effect
Active calls of the source: *; i = inactive; ? = inconclusive; / = no result given. Cut-off read from the data, not from the text of the source, unless noted: active = inhibition above about 30%; inconclusive = no clear call, values can overlap the other calls; inactive = below that.

SMILES	MazF activator	BoNT A protease	Bead autofluor	BoNT-F LC inh	Anthrax LF inh2
CCn1cc(C(=O)OC(C)C(=O)Nc2c(C)n(C)n(-c3ccccc3)c2=O)c(=O)c2ccc(C)nc21 (stereo not given)	9	0	2084	-2	1
COc1ccc(CN(C(=O)c2snc(C(N)=O)c2N)C(C(=O)NC(C)(C)C)c2ccco2)cc1 (stereo not given)	3	-3	21460*	-4	0
CC1CCN(CCc2nc3cc(NC(=O)COc4ccc(Cl)cc4)ccc3n2C)CC1	6	0	4132	1	-1
COc1cc(/C=N/NC(=O)c2cccnc2)ccc1OS(=O)(=O)c1ccc(F)cc1	2	-3	20771*	-8	1
CCN(CC)C1=CC2=CC(=C(C#N)C#N)CCC2CC1 (stereo not given)	/	-8	39639*	62*	24
CCN(CC)C1=CC(=O)OC12CCCCC2	1	?	22472*	-1	-5
CSc1ncnc2c1ncn2CCCN1CCN(Cc2cccc3ccccc23)CC1	6	0	2906	-4	-1
CCCc1cc(-n2ccnc2)n2c(nc3ccccc32)c1C#N	82*	2	5393	4	-2
CS(=O)(=O)c1cnc2c(-c3ccc(F)cc3)cnn2c1N	1	?	20368*	-3	0
Cc1ccsc1C=Nc1ccc(O)cc1	17	0	16460*	-2	-3
CC(=O)NCCn1c(C)cc2ccccc21	-3	8	5295	2	21
CCn1c(=O)cc(SCC(=O)NCCCN2CCN(c3ccccc3F)CC2)c2ccccc21	-5	-1	20693*	-1	-2
CCN(C[C@H]1N[C@@](C)(C(=O)OC)[C@H]2C(=O)N(Cc3ccccc3)C(=O)[C@@H]12)C(=O)c1ccc(C)cc1	-3	0	3797	-2	-1
O=C(c1cccc(Br)c1)N1CCCC1	5	?	23116*	1	0
CC1(C)CC(=O)C(C2C3=C(CC(C)(C)CC3=O)Oc3ccccc32)=C(O)C1 (stereo not given)	-4	0	2857	3	0
CCSc1ccccc1C(=O)Nc1cccnc1	11	?	23629*	-2	-1
COc1ccc(NCc2nnc(SCC(=O)c3ccc(C)cc3)o2)cc1	-1	0	4313	5	-4
O=C(CCl)NC1(C(=O)O)CCCC1	9	0	3372	-8	-2
NC(=O)c1ccc(-c2ncc(-c3ccccc3)o2)cc1	-2	6	18854*	6	-2
CCNc1c2c3c(cccc3n(C)c1=O)C(=O)c1ccccc1-2	i	/	/	/	/
Cc1cccc(C(=O)OCc2cc3ccccc3[nH]c2=O)c1	77*	/	/	/	/
CCN1CCN(c2ccc(S(=O)(=O)N3CCOCC3)cc2NC(=O)C(C)Oc2ccc(Cl)cc2)CC1 (stereo not given)	8	-6	5482	-12	1
CCOc1cc(C)nc(Oc2ccc(=O)[nH]n2)n1	5	?	23697*	2	-4
Cc1cc(Br)ccc1N1C(=O)CC(=O)NC1=O	5	5	20409*	5	-1
CCn1c(SCC(=O)Nc2ccc3c(c2)OCCO3)nnc1-c1ccccn1	-3	-2	13400	-31	-2
SMILES	MazF activator	BoNT A protease	Bead autofluor	BoNT-F LC inh	Anthrax LF inh2
C=CCn1c(Sc2nc(C)cs2)nc2c1c(=O)[nH]c(=O)n2C	5	-2	23702*	-2	-2
CC(C)(C)NC(=O)COc1ccc(-c2ccccc2)cc1	-6	-3	17169*	-6	-5
CCOc1ccc(NC(=O)CN(C)C(=O)C2CC(=O)N(Cc3ccco3)C2)cc1OCC (stereo not given)	4	-3	?	-5	-5
CCOC(=O)C1(C)CCN1C(=O)c1cc(OC)ccc1Br (stereo not given)	/	0	3614	6	-3
Nc1ncnc2c1ncn2[C@@H]1O[C@H](CNS(=O)(=O)CCCCl)[C@@H](O)[C@H]1O	6	1	3887	1	-8
CCCCCCN1C[C@@H](O)[C@H](n2cc(-c3ccc(F)cc3)nn2)C[C@@H]1c1ccc(C)cc1	4	0	3703	1	-2
CCCc1nnc(NC(=O)CCCN2C(=O)c3ccccc3C2=O)s1	0	0	2716	-6	-2
Cc1ccc(C)c(S(=O)(=O)NCc2ccc(C(=O)N3CCN(C)CC3)cc2)c1	0	?	16472*	0	-1
CCOC(=O)C1=CC[C@H]2c3c(c4ccccc4n3C)C(=O)C1N2C	2	0	3590	3	-1
CC(=O)c1cc(C#N)c(SCC(=O)O)nc1C	0	1	?	3	0
CC(C)(C)c1ccc(-c2csc(NNC3=NCCCCC3)n2)cc1	6	?	20221*	-9	-2
CC(=O)NCCn1c(SCc2ccccc2C)nc2ccccc2c1=O	-8	3	7911	-3	-15
Cc1ccc(N(CCC#N)C(=O)COC(=O)C2CCN(S(=O)(=O)c3ccc4c(c3)OCCO4)CC2)cc1	7	-5	7452	-6	0
COc1ccc(Cl)cc1N/C(N)=N/c1nc(CSc2ccc(C)cc2)cc(=O)[nH]1	-5	1	23248*	-2	-1
Cc1ccc(-c2ccc(CCC(=O)O)n2-c2ccc(O)cc2)cc1	-22	2	10421	-1	-1
CCN(CCCNC(=O)Cn1ncc2c([nH]c3ccc(C)cc32)c1=O)c1cccc(C)c1	0	0	4512	6	1
CCOc1ccc(-c2c(=O)n(OCc3ccccn3)c3ccccc3[n+]2[O-])cc1	1	1	22653*	1	0
CN(CCCNC(=O)C1CCC(=O)N1Cc1ccccc1Cl)c1ccccc1 (stereo not given)	-3	1	16389*	1	-1
COc1ccc(-n2c(SCC(=O)Nc3ccc(C(=O)O)cc3)nnc2-c2cccs2)cc1	0	0	4464	5	4
C=CCn1c(=O)c2c3c(sc2n2c(Nc4ccc(C(=O)OCC)cc4)nnc12)CCCC3	-11	-3	17959*	-8	1
Cc1ccc(C(=O)Nc2ccc(NC(=O)c3ccc(C)o3)cc2)o1	13	-3	2890	0	14
CCN(CCCNC(=O)COc1cc(=O)n(C)c2ccccc12)c1ccccc1	-6	2	8949	1	5
Cc1ccnc(NS(=O)(=O)c2ccc3ccccc3c2)n1	-5	6	3676	?	-3
